LGR2 antag: inhibitors of bursicon-induced LGR2 CRE-luciferase signal, primary screen, cell-based, HEK293, CRE-luciferase reporter, bursicon stimulation; bursicon-stimulated, 4 h; Drosophila bursicon receptor LGR2 (rickets); AID 720647, 2013; 0.35% of 380,000 active; inhibition, % at 9.99 µM;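 active = drop in luminescence signal, shown as inhibition above about 50% in the replicate tests, limit read from the data, passing the limit was not always enough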;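 note: agonist challenge used bursicon conditioned medium at about half maximal strength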
TROY signal inh: inhibitors of TROY-driven NF-kB signaling, primary screen, Q293 LMP1-TROYcd cells, NF-kB luciferase, uHTS; Q293 LMP1-TROYcd NF-kB luciferase reporter, 4 h; inhibition, % at 10 µM; 0.98% of 360,000 active;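 active = compounds whose plate-normalised and pattern-corrected inhibition of the luciferase reporter signal at the single screening dose is 50% or more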
TWEAK-Fn14 inh: inhibitors of TWEAK-Fn14 signaling, primary screen, luciferase reporter cells, uHTS. inhibition, % at 10 µM. 2% of 360,000 active. AID 1159606, 2016. TWEAK-stimulated Fn14 reporter cells, luciferase luminescence, 8 h; in the data active = inhibition above about 50%
PAX8 inh HTS: inhibitors of PAX8-driven TPO luciferase reporter, primary screen, RMG-I cells, single concentration. SteadyGlo, 24 h. inhibition, % at 12.6 µM. 1.2% of 360,000 active;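 active = mean replicate inhibition at least 60% with every replicate also reaching 60%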;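 note: luciferase light reporting Pax8 driven TPO promoter activity; plate controls were median of neutral control wells for no effect and mitoxantrone controls for full effect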
LMP1 NFkB inh: EBV LMP1-driven NF-kappaB luciferase reporter inhibitors, primary screen, cell-based, luminescence, single point. LMP1-induced NF-kappaB luciferase reporter cells. inhibition, % at 12.5 µM. 0.69% of 350,000 active; in the data active = inhibition above about 41%;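 note: 0% = neutral control wells and 100% = reference inhibitor control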
EWS-Fli inh: EWS/Fli-driven NR0B1 reporter inhibitors, primary screen, A673 cells, NR0B1 luciferase, luminescence, MLPCN library; viability-normalised; inhibition, % at 12.6 µM; 0.67% of 350,000 active;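 active = mean inhibition of at least 50% after viability correction, with every replicate also passing that limit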;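 note: firefly luciferase signal divided by Alamar Blue viability fluorescence both relative to DMSO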
An asterisk follows results filed as active; nt = no result shown; ! = not active in a repeat. Compounds with a hit are over-represented: about 3.2% of the library has one in this group of screens.

SMILES | LGR2 antag | TROY signal inh | TWEAK-Fn14 inh | PAX8 inh HTS | LMP1 NFkB inh | EWS-Fli inh
O=C(C[C@@H]1C[C@@H]2c3cc(NC(=O)C4CCOCC4)ccc3O[C@@H]2[C@@H](CO)O1)NCCc1ccccc1 | -14 | nt | nt | 2 | nt | -2
Cc1ccc(S(=O)(=O)N2CC[C@@H]3[C@H]2c2cc(C#Cc4ccc(F)cc4)ccc2N[C@@H]3CO)cc1 | 27 | nt | nt | -25 | nt | -3
C[C@H](CO)N1C[C@H](C)[C@@H](CN(C)C(=O)Nc2ccc(C(F)(F)F)cc2)Oc2c(NC(=O)Nc3ccccc3)cccc2C1=O | 21 | -6 | -18 | -6 | 9 | 64*!
O=C(C[C@@H]1CC[C@H](NC(=O)C2CC2)[C@@H](CO)O1)NCC1CC1 | 23 | nt | nt | nt | nt | 6
Cc1nc(Nc2nc3ccccc3o2)nc2c1CCC2 | nt | 32 | 91* | 31 | 57* | nt
C[C@@H]1CN([C@H](C)CO)C(=O)c2cc(NS(=O)(=O)c3ccc(F)cc3)ccc2O[C@@H]1CN(C)CC1CC1 | -17 | nt | nt | -1 | nt | nt
Cc1ccsc1/C=N/NC(=O)c1cc(-c2ccncc2)nc2ccccc12 | 22 | 10 | 28 | 69* | 0 | 41
O=S(=O)(Nc1nc2ccccc2nc1Nc1ccc2c(c1)OCO2)c1ccc(F)cc1 | 42 | 58* | 61* | 12 | 10 | nt
CN1C(=O)c2cc(NC(=O)NCc3ccccc3)ccc2OC[C@@H]2O[C@H](CC(=O)NCC3CCCCC3)CC[C@H]21 | 2 | nt | nt | 7 | nt | 8
CCC(=O)Nc1ccc2c(c1)OC[C@H](C)N(CCC(F)(F)F)C[C@H](C)[C@@H](OC)CN(C)C2=O | 9 | nt | nt | -29 | nt | 32
CCN(CC)CCN(C(=O)c1ccc2c(c1)CCCC2)c1nc2ccc(C)cc2s1 | 6 | -13 | 12 | -12 | -8 | nt
COc1ccc2c3c(n(C)c2c1)[C@H](CO)N(C(=O)C1CC1)CC31CCN(C)CC1 | -14 | nt | nt | nt | nt | 5
C[C@@H]1CN([C@H](C)CO)C(=O)c2cccc(NC(=O)Nc3ccc4c(c3)OCO4)c2O[C@@H]1CN(C)C(=O)Nc1ccc(C(F)(F)F)cc1 | 3 | nt | nt | nt | nt | -16
O=C(Cn1c2ccccc2c(=O)c2ccccc21)N/N=C/c1ccc(N2CCCC2)c([N+](=O)[O-])c1 | -8 | 35 | 65* | 8 | 14 | nt
C[C@@H]1CN([C@@H](C)CO)C(=O)c2cc(NS(=O)(=O)c3cn(C)cn3)ccc2O[C@@H](C)CCCCO[C@H]1CN(C)Cc1ccc(C(F)(F)F)cc1 | 22 | nt | nt | nt | nt | 5
CCCC(=O)Nc1ccc2c(c1)C(=O)N(C)C[C@@H](OC)[C@H](C)CN(C)[C@@H](C)CO2 | 3 | nt | nt | nt | nt | -10
O=C(C[C@@H]1CC[C@@H]2[C@H](COC[C@H](O)CN2Cc2ccc3c(c2)OCO3)O1)Nc1ccc(-c2ccccc2)cc1 | 12 | nt | nt | 80* | nt | 16
O=C(Nc1ccccc1F)N(CCCN1CCOCC1)Cc1cc2cc3c(cc2[nH]c1=O)OCCO3 | nt | 58* | 14 | nt | 2 | nt
Cc1ccc([N+](=O)[O-])cc1N=Nc1c(-c2ccc([N+](=O)[O-])cc2)[nH]n(C(N)=S)c1=O | nt | 64* | 81* | nt | 26 | nt
O=Cc1cc(OCc2ccccc2)ccc1[B-](F)(F)F | -9 | -8 | 2 | -23 | 55* | 45
O=C(N/N=C/c1ccc(Cl)cc1)c1n[nH]c2c1CCCC2 | -74 | -29 | -3 | -25 | 0 | 35
CCOC(=O)c1c(-c2ccc(C)o2)csc1NC(=O)CSc1nnc(C)s1 | nt | -2 | 0 | nt | -4 | nt
Clc1ccc(OCc2nc(-c3ccccn3)no2)c(Br)c1 | 69* | 24 | 67* | -53 | 6 | 24
COc1ccc(Cn2c(/C=C/c3ccccc3)nc3ccccc32)cc1 | nt | -48 | -36 | -205 | -59 | nt
O=C1CC(N2CCCCCC2)C(=O)N1c1ccc2c(c1)OCO2 (stereo not drawn) | 4 | -7 | -12 | nt | -14 | 2
COCCn1c(C)cc(C(=O)CSc2nc3ccccc3s2)c1C | 61* | 60* | 51* | -7 | 10 | nt

Compound activity deposited in PubChem by several laboratories.
